Only some compounds are listed: those with a hit (about 3.6% of all), similar ones and a draw of the others.
mHTT CaM bind = mutant huntingtin-calmodulin interaction inhibitors – biochemical, AlphaScreen, primary screen. AlphaScreen His-mHTT/GST-CaM binding, luminescence. AID 1671202, 2021. inhibition, % at 15 µM. 3.6% of 190,000 active. P42858;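 also: 0% = both proteins with DMSO and 100% = one protein alone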
Pf apPOL inh = Pf-apPOL inhibitors, biochemical, fluorescence | Recombinant Pf-apPOL, molecular beacon fluorescence, 1.5 h | inhibition, % at 10 µM | 0.25% of 210,000 active | AID 1794808, 2022
Numbers without * were called inactive; . = no result shown; ! = not confirmed by another sample. Rule as the data show it: active = inhibition above about 50%; inactive = the rest.

SMILES | mHTT CaM bind | Pf apPOL inh
FC(F)(F)c1ccc(CSc2c[nH]c3ccccc23)cc1 | 87.0* | -8.1
COc1ccc(C(NC(C)=O)c2ccc3cccnc3c2O)cc1OC (stereo not given) | 100.0* | -24.2
Cc1ccc(C2Cn3nnc(C(=O)Nc4cccc(C(C)C)c4)c3CO2)cc1 (stereo not given) | 4.2 | 0.0
O=C(Nc1nc2c(s1)CCCC2)C1CC(=O)N(C2CCCCC2)C1 (stereo not given) | 10.1 | .
Cc1cc(N2CCN(C)CC2)nc2ccc(NC(=O)/C=C/c3cccc(Cl)c3)cc12 | 94.0* | -7.9
Cc1ccc(N=Cc2cc(C)cc(I)c2O)c(O)c1 | 42.0 | 1.3
COc1ccc(/C=C2/C(=N)N3C(c4ccccc4)=CSC3=NC2=O)cc1Br | 10.0 | 4.9
CCC(=O)Nc1ccc(S(=O)(=O)N2CCCC(C)(C(=O)NCc3ccccc3)C2)cc1 (stereo not given) | 2.7 | -3.3
CC(C)C(=O)N1CCN(c2nc3c(s2)CC(C(=O)Nc2cccc(Cl)c2)CC3)CC1 (stereo not given) | -0.3 | 0.4
Cc1sc2ccn(Cc3ccc(F)cc3)c(=O)c2c1C(=O)N1CCC(C)CC1 | 80.3* | -4.9
Cc1cc2n(n1)C(C(F)(F)F)CC(C)N2 (stereo not given) | -7.5 | .
COc1ccccc1N1CCN(C(=O)c2ccncc2)CC1 | -6.9 | -3.0
CCOc1ccc(N(CC(=O)NC2CCCCC2)S(C)(=O)=O)cc1 | 3.4 | -1.6
CC(=O)Nc1nc2n(n1)C(c1ccccc1)C=C(c1ccccc1)N2 (stereo not given) | 13.0 | 14.6
CC(C)CCNC(=O)CCC(=O)N1CC2CCCN2c2ccccc21 (stereo not given) | 12.5 | -6.8
CC1(C)CC(=O)C2=C(C1)N(c1cccc(C(F)(F)F)c1)C(N)=C(C#N)C2c1cccs1 (stereo not given) | 67.0* | -5.3
CCC(=O)NC(c1cccc([N+](=O)[O-])c1)c1ccc2cccnc2c1O (stereo not given) | 100.0* | -1.8
O=C1CCN(Cc2ccccc2)CCN1[C@H](CSc1ccccc1)Cc1ccccc1 | 37.7 | -2.7
O=C(Cn1nc2c(cc1=O)CCCC2)Nc1ccc2c(c1)OCCO2 | 10.0 | -2.9
CN(N=Cc1ccc(Cl)cc1Cl)c1ncc(C(F)(F)F)cc1Cl | . | -0.7
O=C(c1cccc2c1NC(c1ccc(Cl)cc1Cl)C1CC=CC21)N1CCCC1 (stereo not given) | -4.0 | -3.6
Cc1ccc(F)cc1S(=O)(=O)NCCC1CCN(C(=O)c2ccc(F)cc2)CC1 | 34.4 | -1.8
CNC(=O)C1CN(C(=O)c2cc(OC)c(OC)c(OC)c2)CC12CCCC2 (stereo not given) | -7.5 | -0.4
CCC(=O)Nc1nc2ccccc2n1C | -7.1 | -0.1
COc1cccc(Nc2nc(-c3ccc(OC)c(F)c3)cs2)c1 | 64.2* | -7.3
SMILES | mHTT CaM bind | Pf apPOL inh
CCC(C(=O)Nc1ccccn1)c1ccccc1 (stereo not given) | -3.9 | 1.7
COc1ccc([N+](=O)[O-])cc1NC(=O)C1CCCCC1 | -2.4 | -1.9
Cc1ccc(O)c(C=Nc2ccc(Br)c3cccnc23)c1 | 101.0* | -4.1
O=c1[nH]c2c(c3c1c(=O)oc1ccccc13)CCCC2 | -11.2 | .
COc1ccc(C2/C=C\CN(C(=O)Nc3ccc(C(F)(F)F)cc3)CC(=O)N2Cc2ccc(F)cc2)cc1 (stereo not given) | 58.6* | -5.4
Cc1sc(NC(=O)c2nc3ccccc3s2)c(C#N)c1C | -0.8 | 7.1
Cc1cccc(-c2nc(C3CCN(S(=O)(=O)c4cc(F)cc(F)c4)CC3)no2)c1 | -0.9 | -4.5
CN(CC(=O)NCc1ccc(F)cc1)S(=O)(=O)c1ccc2[nH]c3c(c2c1)CCCC3 | 40.9 | -4.4
COc1ccc(OC)c(CN2CCc3nc(Nc4ccccc4OC)ncc3C2)c1 | 55.5* | -4.9
CCN(CC)CCCC(C)Nc1c2ccc(Cl)cc2nc2ccc(OC)cc12 (stereo not given) | . | 61.7*
COc1ccc(C2CC(=O)C3=C(C2)Nc2ccccc2NC3c2ccc(Cl)cc2)cc1OC (stereo not given) | 36.0 | 3.3
O=C(Cc1ccccc1)Nc1ccc(N2CCCC2)cc1 | 92.4* | -10.0
c1ccc(C(Sc2nc3ccccc3s2)c2ccccc2)cc1 | -36.6 | .
COc1cc(OC)cc(C(=O)NC2CN(C3CCOCC3)CC2c2cccnc2)c1 (stereo not given) | 13.4 | 1.3
CC(=O)NC(c1ccc(C(C)C)cc1)c1ccc2cccnc2c1O (stereo not given) | 100.0* | -34.5
CN(CC(=O)NCc1ccccc1)S(=O)(=O)c1ccc2[nH]c3c(c2c1)CCCC3 | 46.2 | -3.8
CCCCC(=O)NC(/C=C/c1ccccc1)c1cc([N+](=O)[O-])c2cccnc2c1O (stereo not given) | 14.0 | -3.2
COc1ccc(C2=NN(CN3C(=O)C(=O)c4ccccc43)C(c3ccccc3Cl)C2)cc1 (stereo not given) | 76.0* | 5.0
O=C(NCC1CCCCC1)c1ccc(NC(=O)C2CC2)cc1N1CCOCC1 | 18.2 | -2.4
CCOC(=O)c1c(NC(=O)c2ccccc2F)sc(C(=O)N2CCCCC2)c1C | -22.3 | -2.4
O=C(Nc1cccn2cnnc12)C1CCCC1 | -9.1 | -0.8
Cc1cc(N2C=NS(=O)(=O)c3cccnc32)ccc1Cl | -3.0 | -0.6
Cc1ccc(-c2nnc(N3CCC(C(=O)NCc4ccc(OC(C)C)cc4)CC3)o2)cc1 | 16.8 | -4.8
O=[N+]([O-])c1ccc(N2CCOCC2)cc1SCc1ccco1 | 24.5 | -5.7
COc1ccc(Br)cc1C1Nc2ccc(F)cc2C2C=CCC21 (stereo not given) | 73.0* | -1.8
SMILES | mHTT CaM bind | Pf apPOL inh
O=C(C=Cc1cccc([N+](=O)[O-])c1)OCC(=O)c1ccccc1 | 1.1 | -1.6
Cc1ccc(/C=C2\SC(c3ccccc3)=NC2=O)o1 | 56.0* | -6.0
Cc1sc2cc(C(=O)N3CCCCC3)[nH]c2c1CN1CCOCC1 | 31.1 | 3.7
Brc1ccc(-c2csc(Nc3ccc4c(c3)OCO4)n2)cc1 | 61.0* | -4.2
Cc1cccnc1NC(=O)C1CC(=O)N(c2ccc(F)cc2)C1 (stereo not given) | -7.4 | -17.3
COc1ccc(/C=C2\SC(=O)N(c3ccccc3OC)C2=O)cc1 | 4.0 | -4.0
OC(COc1ccc(Br)cc1)CN1CCCCCC1 (stereo not given) | -4.8 | -7.3
Cc1ccc(F)cc1NC(=O)Cn1nc(N2CCCCCC2)c2ccccc2c1=O | 0.2 | -1.3
CCOc1ccc(-c2c(C#N)c(N)nc(SCC(=O)c3ccc(C)cc3)c2C#N)cc1 | -5.0 | 6.1
CCN(CC)CCCNC(=O)C1CCN(c2nccc(C)n2)CC1 | -5.2 | 5.9
COc1ccc(CC(=O)Nc2ccc(N3CCCC3=O)c(OC)c2)cc1OC | -4.4 | 4.9
Cn1cc2c3c(cccc31)CN(C(=O)c1cc(F)cc(F)c1)CC2 | 29.6 | -1.0
CNC(=O)c1cc(Nc2nnc(-c3ccc(C)cc3)c3ccccc23)ccc1OC | 71.6* | 0.3
Cc1cc(C)nc(NC(=O)Cn2cnc3c2c(=O)n(C)c(=O)n3C)n1 | 3.1 | 1.1
O=[N+]([O-])c1cc(C(F)(F)F)cc([N+](=O)[O-])c1Sc1nnnn1-c1ccccc1 | 100.0* | 3.6
CN1CCN(CCOCCOc2cccc(Br)c2)CC1 | 7.4 | -1.1
O=C(CN1C(=O)c2ccccc2S1(=O)=O)N1CCCCCC1 | 2.0 | 50.7*
COc1cccc(-c2noc(C3CCCN3C(=O)NCc3ccc(F)cc3)n2)c1 (stereo not given) | 75.6* | -0.1
